Measured values as given in PubChem BioAssay (Tox21).
Records with an inconclusive call do not appear. Active and inactive are the calls of the source. Unless noted, the call rests on the fitted dose curve; in most records, active means well fitted curve in the direction sought with a large enough effect in the repeat runs; inconclusive means weak or mixed curves; inactive means no such curve, though single readings can be large; an effect the other way counts as inactive or inconclusive.

Tests used:
[1] = target: Retinoic acid receptor RXR-alpha (Homo sapiens) (UniProt P19793); test: qHTS assay to identify small molecule agonists of the RXR signaling pathway (AID 1159527; calls by dose curve; further: nearly all actives have a fitted effect of over 35% in size; further: potency means the concentration at half of the fitted maximal effect)
Sequence of Retinoic acid receptor RXR-alpha (Homo sapiens) (P19793 whole entry, looked up): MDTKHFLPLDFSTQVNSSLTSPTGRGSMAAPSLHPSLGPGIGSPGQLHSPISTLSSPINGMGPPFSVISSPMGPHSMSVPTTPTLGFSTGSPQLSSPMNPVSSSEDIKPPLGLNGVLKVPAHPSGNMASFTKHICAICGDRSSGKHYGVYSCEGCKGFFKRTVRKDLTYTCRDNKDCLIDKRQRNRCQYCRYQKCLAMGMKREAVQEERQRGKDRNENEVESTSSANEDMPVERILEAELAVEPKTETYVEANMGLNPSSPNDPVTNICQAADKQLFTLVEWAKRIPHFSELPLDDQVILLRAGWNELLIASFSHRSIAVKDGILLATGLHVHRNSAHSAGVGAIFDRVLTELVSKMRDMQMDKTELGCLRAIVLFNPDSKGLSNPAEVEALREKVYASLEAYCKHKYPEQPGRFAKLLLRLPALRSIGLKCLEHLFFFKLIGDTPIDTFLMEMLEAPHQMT
Outline: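 qHTS of the Tox21 10K library in GeneBLAzer RXR-alpha HEK 293T cells carrying a beta-lactamase reporter […]; 16 hr treatment, 9-cis retinoic acid as agonist control, FRET read-out.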

[2] = qHTS assay to identify small molecule agonists of the RXR signaling pathway - cell viability counter screen (AID 1159529); further: nearly all actives have a fitted effect of over 50% in size; further: potency means the concentration at half of the fitted maximal effect; on activity change, negative = cytotoxicity: series mostly up to about 77 µM
Outline: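 Cell viability is measured by CellTiter-Glo luminescence, 30 min at room temperature, in wells already read for beta-lactamase. Engineered HEK 293T cells (RXR-alpha-UAS-bla) are dosed 16 hr at 37 C. Tetraoctyl ammonium bromide serves as positive control.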

[3] = qHTS assay to identify small molecule antagonists of the retinoid acid receptor (RAR) signaling pathway - cell viability counter screen (AID 1159551); further: nearly all actives have a fitted effect of over 35% in size
Outline: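 Viability of C3RL4 cells is quantified from ATP by luminescence after 6 h treatment at 37 C with compounds and 1 uM retinol.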

[4] = qHTS assay to identify small molecule agonists of the retinoic acid receptor (RAR) signaling pathway (AID 1159553); further: potency means the concentration at half of the fitted maximal effect
Outline: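 Compounds dissolved in DMSO were pinned onto C3RL4 cells seeded the previous day, and plates were held 6 hr at 37 C. RARE-driven luciferase output was then read by luminescence.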

[5] = qHTS assay to identify small molecule antagonists of the estrogen related receptor (ERR) signaling pathway from Tox21 library - cell viability counter screen (AID 1224834); further: nearly all actives have a fitted effect of over 30% in size
Outline: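 In this quantitative HTS format, ERR cells receive compounds in DMSO and are incubated for 17.5 h at 37 C. Live-cell protease activity is then detected with CellTiter-Fluor.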

[6] = target: Luciferin 4-monooxygenase (Photinus pyralis) (UniProt P08659); test: qHTS assay to identify small molecule inhibitors of firefly luciferase (AID 1224835); further: nearly all actives have a fitted effect of over 25% in size; further: potency means the concentration at half of the fitted maximal effect; on activity change, negative = inhibition: series mostly up to about 120 µM
Sequence of Luciferin 4-monooxygenase (Photinus pyralis) (P08659 whole entry, looked up): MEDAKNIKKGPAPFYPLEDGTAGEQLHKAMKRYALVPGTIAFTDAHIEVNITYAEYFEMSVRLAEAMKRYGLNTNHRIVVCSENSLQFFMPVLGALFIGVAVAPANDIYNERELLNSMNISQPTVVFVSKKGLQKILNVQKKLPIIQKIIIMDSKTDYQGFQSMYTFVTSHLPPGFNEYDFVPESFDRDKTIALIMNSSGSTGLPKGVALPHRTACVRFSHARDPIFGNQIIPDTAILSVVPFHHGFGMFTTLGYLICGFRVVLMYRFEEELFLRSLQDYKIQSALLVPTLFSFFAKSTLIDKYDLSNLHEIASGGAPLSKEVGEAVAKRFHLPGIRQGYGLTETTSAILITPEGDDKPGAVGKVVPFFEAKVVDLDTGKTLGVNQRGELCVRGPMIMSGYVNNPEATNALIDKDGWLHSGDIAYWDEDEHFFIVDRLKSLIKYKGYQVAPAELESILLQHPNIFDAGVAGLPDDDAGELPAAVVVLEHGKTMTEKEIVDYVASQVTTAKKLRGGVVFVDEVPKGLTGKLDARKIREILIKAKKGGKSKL
Outline: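 Quantitative HTS format; KM concentrations of both substrates. Purified P. pyralis FLuc activity quantified from luminescence images.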

[7] = qHTS assay to identify small molecule agonists of the constitutive androstane receptor (CAR) signaling pathway - cell viability counter screen (AID 1224836); further: series mostly up to about 92 µM; nearly all actives have a fitted effect of over 45% in size
Outline: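 Counter screen multiplexed with the CAR reporter readout: HepG2 cells co-transfected with hCAR and the CYP2B6-2.2kb construct receive a 15-concentration compound series and 0.75 uM PK11195 (final), then CellTiter-Fluor fluorescence is read after 23 h.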

[8] = target: Nuclear receptor subfamily 1 group I member 3 (Homo sapiens) (UniProt Q14994); test: qHTS assay to identify small molecule agonists of the constitutive androstane receptor (CAR) signaling pathway (AID 1224839); further: series mostly up to about 92 µM; nearly all actives have a fitted effect of over 15% in size
Sequence of Nuclear receptor subfamily 1 group I member 3 (Homo sapiens) (Q14994 whole entry, looked up): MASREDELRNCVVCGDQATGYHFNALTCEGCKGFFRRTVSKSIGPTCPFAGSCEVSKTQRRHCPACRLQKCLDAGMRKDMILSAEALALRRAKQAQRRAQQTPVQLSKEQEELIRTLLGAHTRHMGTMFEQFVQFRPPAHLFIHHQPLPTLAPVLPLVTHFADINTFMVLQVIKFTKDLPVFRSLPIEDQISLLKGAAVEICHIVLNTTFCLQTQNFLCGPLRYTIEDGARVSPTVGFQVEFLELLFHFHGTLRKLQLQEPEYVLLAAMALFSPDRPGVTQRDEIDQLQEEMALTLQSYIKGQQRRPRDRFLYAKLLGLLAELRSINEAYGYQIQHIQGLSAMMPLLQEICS
Outline: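 A 15-concentration quantitative screen uses HepG2 cells co-transfected stably with human CAR and CYP2B6-2.2kb reporter. Treatment lasts 24 h with 0.75 uM PK11195 final present; ONE-Glo luminescence is the signal.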

[9] = qHTS assay to identify small molecule antagonists of the estrogen related receptor signaling pathway with the pleiotropic PPARgamma coactivator (PGC) from Tox21 10K library - cell viability counter screen (AID 1224840; active means well fitted cell-killing curve with a large enough effect in the repeat runs, not every such curve was filed as active; further: nearly all actives have a fitted effect of over 40% in size)
Outline: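 Viability counter screen, PGC/ERR cells: 17.5 h compound exposure at 37 C, CellTiter-Fluor fluorescence endpoint.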

[10] = qHTS assay to identify small molecule antagonists of the constitutive androstane receptor (CAR) signaling pathway - cell viability counter screen (AID 1224837); further: series mostly up to about 92 µM; nearly all actives have a fitted effect of over 45% in size
Outline: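 In quantitative HTS format, compounds at 15 concentrations were applied to HepG2 cells double-transfected with hCAR and CYP2B6-2.2kb under 50 nM CITCO stimulation; live-cell protease activity was read after 23 hr via CellTiter-Fluor.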

[11] = qHTS assay to identify small molecule antagonists of the estrogen related receptor (ERR) signaling pathway - cell viability counter screen (AID 1224818); further: series mostly up to about 46 µM
Outline: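 Cytotoxicity check run alongside the ERR antagonist screen: cells exposed to test compounds 17.5 h at 37 C, viability taken as CellTiter-Fluor fluorescence intensity.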

[12] = qHTS assay to identify small molecule antagonists of the estrogen related receptor signaling pathway with the pleiotropic PPARgamma coactivator (PGC) cell viability counter screen (AID 1224822; further: series mostly up to about 46 µM)
Outline: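 Viable cell signal (CellTiter-Fluor, 30 min, 37 C/5% CO2) was measured in PGC/ERR cells after a 17.5 h compound incubation.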

[13] = target: Nuclear receptor subfamily 1 group I member 3 (Homo sapiens) (UniProt Q14994); test: qHTS assay to identify small molecule antagonists of the constitutive androstane receptor (CAR) signaling pathway (AID 1224838); further: nearly all actives have a fitted effect of over 40% in size
Outline: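 CITCO-stimulated (50 nM final) HepG2 cells stably transfected with hCAR and CYP2B6-2.2kb luciferase were exposed to compounds at 15 concentrations for 24 h at 37 C/5% CO2. A luciferase reagent was added and luminescence recorded after 30 min.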

[14] = qHTS assay to identify small molecule antagonists of the retinoic acid receptor (RAR) signaling pathway (AID 1159552; further: nearly all actives have a fitted effect of over 50% in size)
Outline: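 Quantitative HTS in C3RL4 RARE-luciferase reporter cells. Compounds were added with 1 uM (final) retinol; luminescence was read after 6 hr.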

[15] = qHTS assay to identify small molecule antagonists of the estrogen related receptor signaling pathway with the pleiotropic PPARgamma coactivator (PGC) from Tox21 10K library (AID 1224841; call rule not given here; further: series mostly up to about 92 µM; actives are mostly falling curves and most rising ones were filed inactive; nearly all actives have a fitted effect of over 50% in size)
Outline: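 In the PGC/ERR line, DMSO solutions of test chemicals are pin-delivered to 2,000 cells/well six hours after dispensing. Following eighteen hours' incubation, One-Glo reagent is added and luminescence recorded.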

[16] = qHTS assay to identify small molecule agonists of the estrogen related receptor signaling pathway with the pleiotropic PPARgamma coactivator (PGC) from Tox21 10K library (AID 1224842); further: nearly all actives have a fitted effect of over 15% in size; further: potency means the concentration at half of the fitted maximal effect
Outline: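 PGC/ERR reporter cells (NTP line) were seeded 2,000 per well, rested 6 h at 37 C/5% CO2, then pin-dosed with compounds in DMSO for 18 h at 37 C; luciferase read by One-Glo luminescence after 30 min at room temperature.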

[17] = qHTS assay to identify small molecule antagonists of the estrogen related receptor (ERR) signaling pathway (AID 1224819;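 further: luminescence from an ERR-driven luciferase reporter measured with One-Glo reagent; series mostly up to about 46 µM; nearly all actives have a fitted effect of over 50% in size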)
Outline: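 ERR reporter cells were plated at 2,000 cells/well and left 6 h at 37 C/5% CO2 before pin-tool transfer of compounds in DMSO. After 18 h at 37 C, One-Glo was added and luminescence was read 30 min later at room temperature.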

[18] = qHTS assay to identify small molecule agonists of the estrogen related receptor (ERR) signaling pathway (AID 1224820)
Outline: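 Luminescence readout (One-Glo, 30 min RT) from NTP-supplied ERR cell line exposed to compounds for 18 h at 37 C. Cells seeded 2,000 per well and pre-incubated 6 h before pin-tool compound transfer.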

[19] = system: estrogen-related receptor alpha (ERRalpha) with PGC-1alpha coactivator, human; test: qHTS assay to identify small molecule antagonists of the estrogen related receptor signaling pathway with the pleiotropic PPARgamma coactivator (PGC) (AID 1224821; calls by dose curve)
Outline: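 PGC/ERR reporter cells; 6 h pre-incubation 37 C/5% CO2; pin-tool compound in DMSO, 18 h 37 C; One-Glo added, 30 min RT; luminescence read. qHTS antagonist mode.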

[20] = qHTS assay to identify small molecule agonists of the estrogen related receptor signaling pathway with the pleiotropic PPARgamma coactivator (PGC) (AID 1224823)
Outline: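 Luminescence readout (One-Glo, 30 min RT) from PGC/ERR cell line treated 18 h at 37 C with pin-tool-delivered DMSO compound solutions; cells plated 6 h before dosing. Quantitative HTS format.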
On the % scale 0 is the no-effect control and ±100 the full control effect.

CCC/C=C/CO
inactive: Potency [1] | Potency [2] | outcome [3] | Potency [4] | Potency [5] | Potency [6] | Potency [7] | Potency [8] | Potency [9]

C=CCCCCCCCCO
inactive: Potency [1] | Potency [2] | outcome [3] | Potency [5] | Potency [6] | Potency [7] | Potency [10] | Potency [9]

CC(=O)Oc1cc(C(C)C)c(OCCN(C)C)cc1C
inactive: Potency [1] | Potency [2] | outcome [3] | outcome [11] | outcome [12] | Potency [5] | Potency [6] | Potency [10] | Potency [13] | Potency [9]

CC(C)(C)c1ccc(OC(=O)c2ccccc2O)cc1
inactive: outcome [3] | Potency [14] | Potency [5] | Potency [7] | Potency [10] | Potency [13] | Potency [9] | Potency [15]
active: Potency [2] 49 µM | Potency [4] 1.09 µM | Potency [6] 1.78 µM | Potency [16] 10.9 µM

CCCCCCCCCC/C=C/C#N
inactive: Potency [2] | outcome [3] | Potency [14] | Potency [4] | Potency [5] | Potency [6] | Potency [7] | Potency [10] | Potency [13] | Potency [8] | Potency [9] | Potency [15] | Potency [16]

Cc1ccc(C(C)C)cc1O
inactive: Potency [1] | Potency [2] | outcome [3] | Potency [5] | Potency [6] | Potency [7] | Potency [10]

CN(C)CCOc1ccccc1Cc1ccccc1
inactive: Potency [1] | outcome [3] | Potency [14] | Potency [4] | Potency [5] | Potency [6] | Potency [7] | Potency [13] | Potency [9] | Potency [16]

NC(Cc1ccc(F)cc1)C(=O)O (stereo not drawn)
inactive: activation [1] 12.3% [at 6.98 µM] | activity change, negative = cytotoxicity [2] 2.52% [at 6.97 µM] | activity change, negative = cytotoxicity [3] 2.5% [at 8.39 µM] | viability change, negative = cytotoxic [5] 0.439% [at 8.39 µM] | activity change, negative = inhibition [6] 1.28% [at 10.5 µM] | viability change, negative = cytotoxic [9] 2.83% [at 8.39 µM] | activity, negative = inhibition [15] 25.2% [at 8.39 µM] | activation [16] 1.4% [at 8.39 µM]

CC(C)CCCCCCc1ccc(OCCOCCO)cc1
inactive: Potency [2] | outcome [3] | Potency [14] | Potency [4] | Potency [5] | Potency [6] | Potency [7] | Potency [10] | Potency [13] | Potency [8] | Potency [9] | Potency [15] | Potency [16]

NC1=NCC2c3ccccc3Cc3ccccc3N12 (stereo not drawn)
inactive: Potency [1] | Potency [2] | outcome [3] | outcome [11] | outcome [12] | Potency [5] | Potency [7] | Potency [10] | Potency [8]

O=C1CCC(C2CCCCC2)CC1
inactive: Potency [2] | outcome [3] | Potency [14] | Potency [4] | Potency [5] | Potency [6] | Potency [7] | Potency [10] | Potency [13] | Potency [8] | Potency [9] | Potency [15] | Potency [16]

C[C@]12CCC(=O)C=C1CC[C@@H]1[C@@H]2CC[C@@]2(C)[C@H]1CC[C@]2(O)C(=O)CO
inactive: Potency [2] | outcome [3] | Potency [14] | Potency [4] | outcome [11] | outcome [17] | outcome [18] | outcome [19] | outcome [12] | outcome [20] | Potency [5] | Potency [6] | Potency [7] | Potency [10] | Potency [9] | Potency [15] | Potency [16]

CC1(C)S[C@@H]2[C@H](NC(=O)C(C(=O)O)c3ccccc3)C(=O)N2[C@H]1C(=O)O (stereo partly drawn)
inactive: Potency [2] | outcome [3] | Potency [14] | Potency [4] | Potency [5] | Potency [6] | Potency [7] | Potency [10] | Potency [13] | Potency [9] | Potency [15] | Potency [16]

CN(C)CC[C@@H](c1ccc(Cl)cc1)c1ccccn1
inactive: Potency [1] | Potency [2] | outcome [3] | outcome [11] | outcome [12] | Potency [5] | Potency [7] | Potency [10] | Potency [9]

CCN(CC)CCNC(=O)COc1ccc(Cl)cc1
inactive: Potency [2] | outcome [3] | Potency [14] | Potency [4] | Potency [5] | Potency [6] | Potency [7] | Potency [10] | Potency [13]

CC(C)Nc1nc(N)nc(Cl)n1
inactive: Potency [2] | outcome [3] | Potency [14] | Potency [4] | Potency [5] | Potency [6] | Potency [7] | Potency [10] | Potency [8] | Potency [9]

Cc1c(C(=O)NCCO)[n+](=O)c2ccccc2n1[O-]
inactive: Potency [1] | Potency [2] | outcome [3] | Potency [5] | Potency [6] | Potency [7] | Potency [10] | Potency [13] | Potency [8] | Potency [9]

COC(=O)c1ccc(OC)cc1
inactive: Potency [2] | outcome [3] | Potency [14] | Potency [4] | Potency [5] | Potency [6] | Potency [7] | Potency [10] | Potency [13] | Potency [8] | Potency [9] | Potency [15] | Potency [16]

CCCCCCCCOC(=O)CCCCCCCCC(=O)OCCCCCCCC
active: Potency [1] 9.77 µM
inactive: Potency [2] | outcome [3] | Potency [4] | Potency [5] | Potency [6] | Potency [7] | Potency [9] | Potency [15] | Potency [16]

CC(C)C(=O)OC/C=C/c1ccccc1
inactive: Potency [1] | Potency [2] | outcome [3] | Potency [5] | Potency [7] | Potency [13] | Potency [8] | Potency [9] | Potency [15] | Potency [16]
active: Potency [6] 71 µM

CNCCC(Oc1ccccc1OC)c1ccccc1 (stereo not drawn)
inactive: Potency [1] | Potency [2] | outcome [3] | outcome [11] | outcome [17] | outcome [18] | outcome [19] | outcome [12] | outcome [20] | Potency [5] | Potency [6] | Potency [7] | Potency [13] | Potency [9] | Potency [16]
